# Compound activity (PubChem BioAssay)
# SmPrx2 inh: Schistosoma mansoni Prx2 inhibition. S. mansoni Prx2 activity coupled to TGR/GSH (TGR is thioredoxin glutathione reductase), NADPH fluorescence loss, qHTS. Potency, µM. 65,000 tested, 0.07% active
#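 Activity is read as the drop in NADPH fluorescence (365/450 nm), recorded every 30 sec for 8 min after H2O2 addition. Prx2 is coupled to TGR-driven NADPH oxidation through glutathione, in phosphate buffer pH 7.4.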
# AmpC nodet inh: AmpC beta-lactamase inhibition, detergent-free assay. P00811. AmpC nitrocefin hydrolysis, absorbance 480 nm, no detergent. Potency, µM (titrated, usually from 28.7 µM), inactives show at the top dose activity change, negative = inhibition. 71,000 tested, 1.8% active. AID 585; further: % of control where 0% means no effect
# Target sequence (P00811 whole entry, looked up): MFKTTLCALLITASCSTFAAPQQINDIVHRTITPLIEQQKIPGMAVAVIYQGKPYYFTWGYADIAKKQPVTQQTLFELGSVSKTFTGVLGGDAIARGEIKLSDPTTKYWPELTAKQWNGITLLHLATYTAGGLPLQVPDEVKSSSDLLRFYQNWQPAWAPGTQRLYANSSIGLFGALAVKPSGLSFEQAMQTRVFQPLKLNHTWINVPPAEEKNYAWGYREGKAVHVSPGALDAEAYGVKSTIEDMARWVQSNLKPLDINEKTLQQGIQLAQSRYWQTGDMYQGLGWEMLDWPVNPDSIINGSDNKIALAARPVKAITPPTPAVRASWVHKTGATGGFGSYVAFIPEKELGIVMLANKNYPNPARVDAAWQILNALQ
#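 Enzyme, pH 7.0 phosphate. Compound titrations were pre-incubated with AmpC for 15 min at room temperature before nitrocefin (stock 800 uM) addition; product formation was recorded at 480 nm every 20 s for 4 min.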
# AmpC det inh: inhibitors of E. coli AmpC beta-lactamase with detergent. P00811. purified AmpC, nitrocefin hydrolysis with detergent. Potency, µM (doses to about 28.7 µM), inactives show top-dose activity change, negative = inhibition. 71,000 tested, 0.09% active; active means well fitted curve in the direction sought with a large enough effect; inconclusive means small, poorly fitted or top-dose-only effect; further: on the % scale 0 is the no-effect control and ±100 the full control effect
#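 E. coli AmpC (5.3 nM) in 20 mM phosphate pH 7.0 with 0.01% Triton X-100, preincubated 15 min RT with compound; nitrocefin (2 uL of 800 uM stock) hydrolysis followed by 480 nm absorbance every 20 s over 4 min.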
# LT uptake inh: inhibitors of anthrax lethal toxin internalization | Potency, µM (doses to about 40 µM), inactives show at the highest dose activity change, negative = inhibition, usual class: inhibitors | AID 912 | 70,000 tested, 0.67% active | Cells, anthrax lethal toxin internalization, FRET ratio (460/530); further: on the % scale 0 is the no-effect control and ±100 the full control effect; nearly all actives have a fitted effect of over 50% in size
# Numbers without * were called inactive; ? = inconclusive; . = not tested or not shown; [ ] = another dose, or the depositor's remark. Only some compounds are listed: those with a hit (about 2.4% of all), similar ones and a draw of the others. Unless noted, the call rests on the fitted dose curve. Potency means the concentration at half of the fitted maximal effect.
SMILES,SmPrx2 inh,AmpC nodet inh,AmpC det inh,LT uptake inh
O=CN1C[C@H]2C[C@@H](C1)c1cccc(=O)n1C2,>57,4.9%,3.0%,-10.6%
CC1Cc2ccccc2N1C(=O)CSc1nnc(NC(=O)Cc2cccs2)s1 (stereo not drawn),>57,12.6µM*[single pt active],7.6%,?
COc1ccc(NC(=O)[C@H](CCS(C)(=O)=O)N2Cc3ccccc3C2=O)c(OC)c1,>57,3.98µM*[single pt active],15.5%,7.3%
CCNc1ncc2nc(C)c(=O)n(-c3ccc(OC)cc3)c2n1,>57,14.6%,-4.3%,-29.1%
COc1ccc(NC(=O)c2cc(CC(C)C)on2)cc1OC,>57,3.98µM*[single pt active],12.1%,-5.2%
CC(=O)OCC1=C(C(=O)O)N2C(=O)[C@@H](NC(=O)Cc3cccs3)[C@@H]2SC1,>57,-8.5%[12.8 µM],-7.6%[12.8 µM],-2.7%[3.58 µM]
Cc1ccccc1-c1ccc2ncnc(-n3ccnc3)c2c1,>57,44.8%,10.4%,5.01µM*
O=C(c1ccccc1C(=O)N1CCN(c2ccccc2F)CC1)N1CCN(c2ccccc2F)CC1,.,129.3%,-0.7%,-13.6%
COc1cc2c(cc1OC)-c1nnnn1C(C)(C)C2,.,10.6%,-3.7%,-12.8%
CCOC(=O)c1c(NC(=O)c2ccc(Br)o2)sc(C)c1CC,.,8.5%,6.1%,5.01µM*
COc1ccc(S(=O)(=O)Cc2ccc(C(=O)N3CCN(Cc4ccccc4)CC3)o2)cc1,>57,108.6%,12.1%,-11.5%
O=C(CC1SC2=NCCN2C1=O)Nc1ccc(Br)cc1 (stereo not drawn),>57,7.8%,-1.5%,?
CC(=O)NCCNc1nc(-c2ccccc2Cl)nc2ccccc12,>57,-5.0%,10.3%,5.3%
COCCCNC(=O)c1ccc(Cn2c(=O)[nH]c3ccccc3c2=O)cc1,>57,3.98µM*[single pt active],14.3%,?
S=C=Nc1cccc2ccccc12,.,-9.9%,10.1%,.
Cc1ncsc1C(=O)Nc1nc2c(s1)CCCC2,>57,-0.6%,-0.9%,10.8%
O=C(Nc1nc(-c2cccs2)cs1)c1ccc(S(=O)(=O)N2CCCC2)cc1,>57,12.6µM*,2.0%,?
NC[C@@H](O)CSP(=O)(O)O,>57,4.4%[5.75 µM],-6.3%[5.75 µM],-0.4%[8 µM]
O=C(CN1CCN(c2ccc(F)cc2)CC1)Nc1nnc(-c2ccccc2)s1,>57,15.8µM*[single pt active],0.4%,1.2%
CCOC(=O)c1ccccc1NC1c2ccccc2C(=O)N1c1ccc(C)cn1 (stereo not drawn),>57,3.98µM*[single pt active],13.4%,?
Nc1c(C(=O)Nc2ccc3c(c2)OCCO3)nnn1CCc1ccccc1,>57,3.98µM*[single pt active],8.1%,?
COc1ccc(CNC(=O)c2cc(-c3ccc(OC)c(OC)c3)on2)cc1,>57,25.4%,-2.1%,5.0%
COc1ccc(-c2cnc(SCC(=O)Nc3ccc4c(c3)OCO4)n2Cc2ccco2)cc1,>57,-11.1%,-3.2%,?
COc1ccc(S(=O)(=O)Cc2ccc(C(=O)NC(C)C)o2)cc1,>57,8.9%,5.2%,0.3%
C=CCN1C[C@@H](C)N([C@H](c2ccc(C(=O)N(CC)CC)cc2)c2cccc(OC)c2)C[C@H]1C,>57,22.5%,-0.7%,?
SMILES,SmPrx2 inh,AmpC nodet inh,AmpC det inh,LT uptake inh
CCn1c(=O)c2ccccc2n2c(SCC(=O)NCc3cccs3)nnc12,>57,0.5%,13.5%,-6.5%
Cc1ccccc1-c1ccc2ncnc(N(C)C)c2c1,>57,77.2%,5.8%,-18.1%
CC(C)CO/N=C1/C[C@@H](O)[C@@H](O)[C@@H]2[C@@H]3C(=O)N(Cc4ccc5c(c4)OCO5)C(=O)[C@H]3CC[C@H]12,.,.,.,-1.9%[8 µM]
COc1cc2[nH]c(=O)c(C(=O)NCCCN3CCCCC3)c(O)c2cc1OC,>57,30.6%,8.6%,12.6µM*
CNC(=O)c1ccc2snnc2c1,>57,3.98µM*[single pt active],9.6%,2.6%
O=C(CC1Sc2ncnn2C1=O)Nc1ccc(Br)cc1 (stereo not drawn),>57,5.01µM*,10.7%,?
C=C(C)[C@H]1Cc2c(ccc3c2O[C@H]2COc4cc(OC)c(OC)cc4[C@@H]2C3=O)O1,>57,115.0%,-2.7%,?
COc1ccc(-c2noc(C3CCCN(C(=O)CCc4ccccc4)C3)n2)cc1 (stereo not drawn),>57,77.2%,0.6%,-0.1%
O=C(c1cnccn1)N1CCC2(CC1)CN(Cc1cc(C(F)(F)F)cc(C(F)(F)F)c1)C2,>57,5.1%,1.4%,-12.1%
CC1(C(=O)NC2CCCCCC2)CCC(=O)N1Cc1ccc2c(c1)OCO2 (stereo not drawn),>57,40.9%,2.7%,-1.8%
CC[C@H](C)C(=O)O[C@@H]1C[C@H](C)C=C2C=C[C@H](C)[C@@H](CC[C@H]3C[C@@H](O)CC(=O)O3)[C@H]21,.,120.8%[12.8 µM],-4.7%[12.8 µM],?
O=C(O)c1cccc([As]=[As]c2cccc(C(=O)O)c2)c1 (stereo not drawn),0.253*,4.5%[5.75 µM],0.0%[5.75 µM],?
CCOC(=O)c1ccc(N2CSC3=C(C#N)C(c4cccs4)CC(=O)N3C2)cc1 (stereo not drawn),>57,2.51µM*,7.0%,-19.2%
O=C(NC1CCCCC1)NC1CCN(S(=O)(=O)c2ccc3c(c2)OCCO3)CC1,>57,10µM*[single pt active],12.9%,?
O=C1CC(c2ccc(S(=O)(=O)NC3CC3)cc2)CN1 (stereo not drawn),>57,3.98µM*[single pt active],14.5%,13.5%
O=C(CCCN1CCC2(CC1)C(=O)N(Cc1cccc(F)c1)CN2c1ccccc1)c1ccc(F)cc1,>57,20µM*[single pt active],-8.7%,?
Cc1ccc2nc(NC(=O)CNS(=O)(=O)c3ccc(Br)s3)sc2c1,>57,-22.6%,9.0%,?
Cc1ccsc1-c1nc(CSCC(=O)N2CCN(c3ccccc3)CC2)c(C)o1,>57,127.1%,10.0%,15.8µM*
COc1ccccc1NC(=O)Cn1c(=O)n2nc(C)nc2c2ccccc21,>57,26.4%,6.7%,-2.9%
CN(CCC#N)C(=O)Cn1nc(Cc2ccncc2)c2ccccc2c1=O,>57,3.98µM*[single pt active],11.2%,-4.4%
CN(C)c1ccc(-c2ccc3ncnc(-n4ccnc4)c3c2)cc1,>11.4,77.8%,11.0%,7.94µM*
COc1ccc(OC)c(NC(=O)c2nnn(Cc3ccccc3C)c2N)c1,>57,14.2%,1.8%,-16.2%
CCN(CC)C(=O)c1ccc(CS(=O)(=O)c2ccc(OC)cc2)o1,>57,3.98µM*[single pt active],13.9%,-9.5%
COc1ccc(-c2cc(C(=O)NCc3ccccc3)no2)cc1OC,?,0.398µM*,?,-1.3%
Cc1nc(C)c(-c2csc(NCc3ccco3)n2)s1,>57,8.3%,1.2%,-1.6%
SMILES,SmPrx2 inh,AmpC nodet inh,AmpC det inh,LT uptake inh
O=C(CSc1nnc(Cc2cc(=O)[nH]c(=O)[nH]2)n1-c1ccc(Cl)cc1)NC1CCCC1,>57,3.98µM*[single pt active],9.2%,3.5%
CC(=O)c1cccc(NC(=O)c2cnn3ccccc23)c1,>57,3.98µM*[single pt active],10.2%,13.4%
Nc1nc2ccc(S(=O)(=O)c3ccc4nc(N)sc4c3)cc2s1,>57,12.6µM*,-4.9%,-5.2%
O=C1OCCC1Sc1nnc(-c2ccco2)o1 (stereo not drawn),6.54*,2.1%,-0.5%,-6.2%
COC(=O)N1CCC[C@@]2(CCN(C(=O)Nc3cccc(F)c3)C2)C1,>57,135.7%,-0.2%,18.9%
C[C@@H](C(=O)Nc1ccc2ccccc2c1)[C@H]1C[C@]1(C)[C@H](NC(=O)OCc1ccccc1)c1ccccc1,>57,7.94µM*,1.7%,?
COc1ccc(S(=O)(=O)N(CCCN2CCCC2=O)Cc2cc3cc(C)c(C)cc3[nH]c2=O)cc1,58.2*,155.8%,-2.4%,16.1%
Cc1noc(C)c1-c1cncnc1NC1CC1,>57,4.9%,8.0%,0.8%
CC1CCN(C(=O)CSc2nnc(Cn3c(=O)sc4ccccc43)n2C)CC1,>57,?,16.3%,2.0%
